Experimental findings from PubChem BioAssay AID422 (Emory University Molecular Libraries Screening Center, 2006) are described below.

Several values for one entry are separate records, joined by “and”; a condition that tells them apart may be missing. Equal entries are not always repeated. The campaign covered roughly 160,000 compounds. About 310 (0.19%) were called active. Rule as the data show it: active = inhibition above about 30%; inactive = the rest. What follows is part of a selection rich in actives, with near analogues and random picks from the rest. Some structures have more than one record in an assay (separate samples or runs), and their calls can disagree.

The target of this experiment is 14-3-3 protein gamma (Homo sapiens) (UniProt P61981). As to the kind of experiment: 14-3-3 gamma/Raf peptide interaction modulators – biochemical, fluorescence polarization, primary screen (AID 422).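 Also: 0% = protein plus tracer without compound and 100% = blank with tracer alone.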 The settings on record: FP, 14-3-3gamma / TMR-pS259-Raf peptide binding; at 40 µM; stronger effect = higher value. In general terms: Fluorescence polarisation rises when a labelled molecule tumbles more slowly, as on binding a larger partner.
14-3-3 protein gamma (Homo sapiens), sequence (P61981 whole entry, looked up): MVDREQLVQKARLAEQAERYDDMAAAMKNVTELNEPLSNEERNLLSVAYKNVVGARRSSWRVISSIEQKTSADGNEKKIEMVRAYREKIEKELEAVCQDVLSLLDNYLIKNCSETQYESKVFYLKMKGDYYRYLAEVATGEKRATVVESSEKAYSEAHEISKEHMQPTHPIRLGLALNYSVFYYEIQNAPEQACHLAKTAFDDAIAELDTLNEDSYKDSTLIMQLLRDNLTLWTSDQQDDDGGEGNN
As for `CCOc1ccc(C2Nc3ccccc3-c3nnc(SC)nc3O2)cc1C` (configuration not stated), the inhibition (commonly the drop in the measured response relative to a control, in per cent) was -68.8% (inactive). Then `CCCOc1ccccc1C1NC(=O)NC(C)=C1C(=O)OCC1CCCO1` (configuration not stated), with 3.08% (inactive); and `Cc1ccc2nc3c(nc2c1)C(=O)c1ccccc1C3=O`, with -16.2% (inactive); and `CCNc1cc(Nc2ccccc2)c2c3c(onc13)-c1ccccc1C2=O`, with -69.4% (inactive). For `O=C(C1CCC(Cn2c(=O)[nH]c3ccccc3c2=O)CC1)N1CCN(Cc2ccccc2)CC1` (configuration not stated), the inhibition was -3.1% (inactive). As for `NC(=O)C1CCN(C(=O)c2ccc3nc4ccccc4c(=O)n3c2)CC1`, the inhibition was 12.3% (inactive). The value for `O=C(Nc1nccs1)c1cc2cc(Cl)ccc2oc1=Nc1ccc(Br)cc1` was -1.07% (inactive). The value for `C(=N\n1cnnc1)/c1cccnc1` was -6.33% (inactive); that for `CC(=O)Nc1ccccc1Sc1ccc2c3c(cccc13)C(=O)N(c1ccc(C)cc1)C2=O` was -10.1% (inactive). Then `CN(C)/C=C1/C(=O)Nc2ccccc21`, with -2.07% (inactive); and `Cc1ccc(NC(=O)c2cccc(Oc3ccc(C#N)cc3)c2)cc1`, with -12% (inactive).

As for `CCN1C(=O)c2cccc3c(N)ccc1c23`, the inhibition was 5.38% (inactive). Take `O=C(NCc1ccco1)c1ccc2c(=O)n(Cc3ccc(Cl)cc3)c(=S)[nH]c2c1`: the inhibition was -14.3% (inactive). On to `CC1CC(C)CN(CCCNC(=O)C2c3ccccc3C(=O)N(C)C2c2cccs2)C1` (configuration not stated), for which the inhibition is 4.52% (inactive). Regarding `COC(=O)c1ccc(NC(=O)c2ccco2)cc1`, the inhibition is -6.08% (inactive).

As to `COc1ccc(C2C=C(c3ccc(OC(F)F)cc3)Nc3ncnn32)cc1` (configuration not stated), the inhibition was 4.5% (inactive). The value for `CCOC(=O)c1ccc(N2C(=O)C3CCCCC3C2=O)cc1` (configuration not stated) was -3.67% (inactive); that for `CCOC(=O)C(NC(=O)c1ccc(OC)cc1)(NC1CCCCC1)C(F)(F)F` (configuration not stated) was -6.18% (inactive); that for `O=C1C2CC=C(Cl)CC2C(=O)N1c1ccc(O)cc1` (configuration not stated) was -3.22% (inactive). Then `CC(NC(=O)C(Cc1ccc([N+](=O)[O-])cc1)N1C(=O)c2ccccc2C1=O)c1ccc(CCBr)cc1` (configuration not stated), with -10.4% (inactive); and `O=C(Nc1ccccc1O)c1ccco1`, with -6.85% (inactive). Turning to `O=C(CCSCc1cccc(F)c1)N1CCc2ccccc21`, the inhibition is -8.82% (inactive). The value for `CSc1nc(OCC(=O)c2ccccc2)c2c3c(sc2n1)CCCC3` was 4.08% (inactive); that for `CC1CCN(S(=O)(=O)c2ccc3ncn(CC(=O)N4CCN(Cc5ccccc5)CC4)c(=O)c3c2)CC1` was 1.95% (inactive); that for `O=C(Nc1ccccc1C(F)(F)F)c1ccc(SC2CCCCC2)c([N+](=O)[O-])c1` was -3.43% (inactive). Then `Cc1[nH]c2ccccc2c1C=Nc1ccc(O)cc1`, with 121% (active); and `CC(C)(c1ccc(NC(=O)C(F)(F)F)cc1)c1ccc(NC(=O)C(F)(F)F)cc1`, with -13.8% (inactive). Then `COCCn1c(=S)[nH]c2cc(C(=O)N3CCN(C(=O)c4ccco4)CC3)ccc2c1=O`, with 2.47% (inactive); and `Cc1ccc(/C(O)=C2\C(=O)C(=O)N(CCC(=O)O)C2c2ccc(Br)cc2)cc1` (configuration not stated), with -1.96% (inactive); and `Cc1ccccc1CN1CCN(CC(=O)NCc2ccccn2)C1=O`, with 45.7% (active) and 3.37% (inactive). In the case of `Cc1cccc(-n2ncc3c(N4CCc5ccccc54)ncnc32)c1`, the inhibition is -10.6% (inactive) and 1.75% (inactive). The value for `COc1cc2ccccc2cc1C(=O)NCCc1ccccc1` was 76% (active); that for `COc1cc(OC)c(C2C(C(=O)O)c3cc(OC)c(OC)cc3C(=O)N2C)cc1OC` (configuration not stated) was 4.71% (inactive); that for `CCc1ccc2oc(-c3cc(NC(=O)c4ccc(OC)cc4)ccc3Cl)nc2c1` was -44.5% (inactive). The value for `Cc1ccc(C2OC3(C(=O)c4ccccc4C3=O)C3C(=O)N(c4ccc(Br)cc4)C(=O)C23)cc1` (configuration not stated) was -39.8% (inactive); that for `CSc1ccc(-c2nc3ccc(Cl)cn3c2Nc2ccc3c(c2)OCO3)cc1` was -19% (inactive). The value for `CN1C(=O)NC(c2cccc(Cl)c2)C2=C1CCCC2=O` (configuration not stated) was 2.47% (inactive). Take `Cc1ccc(-c2csc(Nc3ccccc3)n2)c(C)c1`: the inhibition is -4.17% (inactive).

Turning to `COc1ccc(-c2nc(CS(=O)CC(=O)NCc3cccnc3)c(C)o2)cc1OC` (configuration not stated), the inhibition was -5.12% (inactive). Then `N#Cc1c(N2CCCCCC2)ncc2cc3ccccc3nc12`, with 143% (active); and `O=c1oc2ccc(Cl)cc2cc1-c1cn2cc(Cl)cc(Cl)c2n1`, with -12.1% (inactive); and `O=C(COc1ccc(C2CCCCC2)cc1)Nc1ccc(-c2nc3ncccc3o2)cc1`, with -12.3% (inactive). Then `CC(C)CCNC(=O)c1ccc2c(c1)N(Cc1ccccc1)C(=O)CS2`, with 3.32% (inactive); and `Cc1c(-c2nc3ccccc3c(=O)[nH]2)sc2nc(-c3ccccc3)nc(N)c12`, with -34.5% (inactive). The value for `COc1ccc(C2=NN(c3ccccc3)C(c3ccc(F)cc3)C2)cc1` (configuration not stated) was -10.6% (inactive).

On to `COC(=O)C1=C(C)N=C2SC(C)C(=O)N2C1c1ccc(C)cc1` (configuration not stated), for which the inhibition is -10.9% (inactive). Then `O=C(Nc1ccc(-c2nnc(-c3ccccc3)o2)cc1)C1CCCO1` (configuration not stated), with 5.13% (inactive); and `Cc1ccc(-c2nnc(NCc3ccccc3)c3ccccc23)cc1S(=O)(=O)N1CCOCC1`, with -13.1% (inactive). In the case of `Cc1sc(NC(=O)c2cc(=O)c3ccccc3o2)nc1-c1ccccc1`, the inhibition is 0.55% (inactive). The value for `O=C(CSc1nc2ccccc2[nH]1)c1cccs1` was -10.8% (inactive) and -0.41% (inactive); that for `Cc1ccc(CNC(=O)CN2CCN(Cc3ccc(Cl)cc3)C2=O)cc1` was -3.75% (inactive); that for `COc1cc2c(cc1OC)C(COc1ccc3c(C)cc(=O)oc3c1)N(C(=O)c1cc(C)cc(C)c1)CC2` (configuration not stated) was -4.93% (inactive). In the case of `Fc1ccc(Nc2nc(NCc3ccccc3)c3ccccc3n2)cc1`, the inhibition is -3.64% (inactive). With `CC1CN(C)C(C)CC1OC(=O)c1ccco1` (configuration not stated), the inhibition was 34.5% (active). The value for `Cc1ccc2[nH]cc(C(=O)c3ccccc3)c(=O)c2c1` was -15% (inactive); that for `CN1C(=O)c2ccccc2C(C(=O)N2CCC(Cc3ccccc3)CC2)C1c1c[nH]c2ccccc12` (configuration not stated) was 6.73% (inactive). With `CCOC(=O)c1cc2c(=O)n3ccccc3nc2n(CCCOC)c1=NC(=O)c1cccc(Br)c1`, the inhibition is 0.86% (inactive). Then `Cc1cccc2cc(C#N)c(N3CCCC3)nc12`, with -5.89% (inactive). Turning to `O=C1NC(c2ccc(Cl)cc2)C(C(=O)c2ccccc2)C(O)(C(F)(F)F)N1` (configuration not stated), the inhibition was 9.54% (inactive). The value for `O=C(c1ccco1)N1CCN(c2ccc([N+](=O)[O-])c(NCc3cccnc3)c2)CC1` was 46.1% (active); that for `Cn1ccnc1SCC(=O)Nc1ccc(F)cc1` was -12.9% (inactive). The value for `COC(=O)c1ccccc1NC(=O)CCCn1nc([N+](=O)[O-])c(Cl)c1C` was -3.89% (inactive). The value for `CN(C(N)=O)C1CCS(=O)(=O)C1` (configuration not stated) was 2.31% (inactive); that for `COc1ccc(C)cc1NC(=O)C1(S(=O)(=O)c2ccc(Cl)cc2)CC1` was -7.62% (inactive). In the case of `COc1ccc(NC(=O)c2cc([N+](=O)[O-])ccc2Cl)cc1OC`, the inhibition is -12.3% (inactive). For `Cc1cc(OCC(=O)Nc2ncc(S(=O)(=O)c3ccc([N+](=O)[O-])cc3)s2)cc(C)c1Cl`, the inhibition is -4.64% (inactive).

As to `Cc1ccc(-c2cc(C(=O)OCC(C)C)c3cc(C)ccc3n2)cc1`, the inhibition was 3.92% (inactive). Then `COc1cc(N=Cc2c(O)[nH]c3ccccc23)cc(OC)c1OC`, with 1.7% (inactive); and `Cc1ccc2c(=O)c(CN3CCOCC3)c(C)[nH]c2c1C`, with -4.4% (inactive); and `O=C(CCCOc1ccc(Br)cc1)Nc1ncc(Cc2ccc(F)cc2)s1`, with -2.12% (inactive). Then `COc1ccc(-n2ncc3c(N4CCc5ccccc54)ncnc32)cc1`, with -7.74% (inactive). The value for `O=C(NC1CCCCNC1=O)c1ccc(N2CC3CC(C2)c2cccc(=O)n2C3)c(NC(=O)c2ccccc2Br)c1` (configuration not stated) was -4.63% (inactive); that for `CC(C)c1ccc(NC(=O)c2ccc(F)c(S(=O)(=O)NCc3ccccc3Cl)c2)cc1` was -7.39% (inactive); that for `COC(=O)C1=CN(C)C=C(C(=O)OC)C1c1cc(OC)ccc1OC` was 1.92% (inactive).

For the molecule `CCC(=O)N1CCc2cc(S(=O)(=O)CCC(=O)N3CCN(c4cccc(OC)c4)CC3)ccc21`, the inhibition was 3.36% (inactive). The value for `O=C1NCCCC1C(=O)NC1CCCCC1` (configuration not stated) was -10.1% (inactive); that for `CC(C)CN(CC(C)C)S(=O)(=O)c1ccc(Br)cc1` was -5.87% (inactive). The value for `O=C(CCS(=O)(=O)c1nc(-c2cccs2)cc(C(F)(F)F)n1)Nc1cc(Cl)ccc1O` was -33.5% (inactive). Then `CCN(CC)c1ccc2cc(C(=O)NC(C)=O)c(=Nc3ccccc3OC)oc2c1`, with 133% (active); and `CC(=O)C1=NN(c2ccccc2)C(c2c[nH]c3ccccc23)N1c1ccc(N2CCOCC2)c(Cl)c1` (configuration not stated), with -3.29% (inactive); and `Cc1cc(NCCN2CCCCCC2)n2c(nc3ccccc32)c1C#N`, with -60.5% (inactive).

As for `COc1ccc(C2C3=C(CCCC3=O)OC3=C2C(=O)CCC3)cc1`, the inhibition was 0.11% (inactive). For the molecule `O=C(O)c1ccccc1C(=O)Nc1cccc2cccnc12`, the inhibition is 52.6% (active). Then `O=C(Nc1cccc(-c2nc3ccccc3s2)c1)c1cccnc1Cl`, with -17.9% (inactive); and `O=C(Nc1nc2ccccc2n1CCOc1ccccc1)c1cccs1`, with 8.38% (inactive). The value for `O=C1Nc2ccccc2C1=Nc1ccc(O)cc1` was 87.3% (active); that for `CCOc1cc2c(cc1OCC)C1C(C(=O)NCCN3CCOCC3)c3ccccc3C(=O)N1CC2` (configuration not stated) was 8.01% (inactive); that for `O=C(OCC(=O)N1CCCC1)c1ccco1` was -8.04% (inactive).

Consider `CCOc1ccc(N=Cc2c(O)c(C(=O)Nc3ccccc3C)cc3ccccc23)cc1`, for which the inhibition is 79.8% (active). Then `CCCCCc1ccc(S(=O)(=O)Nc2cnc3ccccc3c2)cc1`, with 0.52% (inactive).

Consider `O=C(Nc1ccc(-c2nnc(-c3ccccc3)o2)cc1)c1ccc(Br)o1`, for which the inhibition is 116% (active).

`Cc1ccccc1N1C(=O)C2C3C=CC(C4CC34)C2C1=O` (configuration not stated): the inhibition was 8.35% (inactive).
